The values below come from the supplement of paper PMC10849652.

The full data set covers some 7,900 targets. This sample favours those with a hit. About 0.6% of all pairs of compound and target were hits.

Sequence of UniProt Q6ZTR5 (Q6ZTR5 whole entry, looked up): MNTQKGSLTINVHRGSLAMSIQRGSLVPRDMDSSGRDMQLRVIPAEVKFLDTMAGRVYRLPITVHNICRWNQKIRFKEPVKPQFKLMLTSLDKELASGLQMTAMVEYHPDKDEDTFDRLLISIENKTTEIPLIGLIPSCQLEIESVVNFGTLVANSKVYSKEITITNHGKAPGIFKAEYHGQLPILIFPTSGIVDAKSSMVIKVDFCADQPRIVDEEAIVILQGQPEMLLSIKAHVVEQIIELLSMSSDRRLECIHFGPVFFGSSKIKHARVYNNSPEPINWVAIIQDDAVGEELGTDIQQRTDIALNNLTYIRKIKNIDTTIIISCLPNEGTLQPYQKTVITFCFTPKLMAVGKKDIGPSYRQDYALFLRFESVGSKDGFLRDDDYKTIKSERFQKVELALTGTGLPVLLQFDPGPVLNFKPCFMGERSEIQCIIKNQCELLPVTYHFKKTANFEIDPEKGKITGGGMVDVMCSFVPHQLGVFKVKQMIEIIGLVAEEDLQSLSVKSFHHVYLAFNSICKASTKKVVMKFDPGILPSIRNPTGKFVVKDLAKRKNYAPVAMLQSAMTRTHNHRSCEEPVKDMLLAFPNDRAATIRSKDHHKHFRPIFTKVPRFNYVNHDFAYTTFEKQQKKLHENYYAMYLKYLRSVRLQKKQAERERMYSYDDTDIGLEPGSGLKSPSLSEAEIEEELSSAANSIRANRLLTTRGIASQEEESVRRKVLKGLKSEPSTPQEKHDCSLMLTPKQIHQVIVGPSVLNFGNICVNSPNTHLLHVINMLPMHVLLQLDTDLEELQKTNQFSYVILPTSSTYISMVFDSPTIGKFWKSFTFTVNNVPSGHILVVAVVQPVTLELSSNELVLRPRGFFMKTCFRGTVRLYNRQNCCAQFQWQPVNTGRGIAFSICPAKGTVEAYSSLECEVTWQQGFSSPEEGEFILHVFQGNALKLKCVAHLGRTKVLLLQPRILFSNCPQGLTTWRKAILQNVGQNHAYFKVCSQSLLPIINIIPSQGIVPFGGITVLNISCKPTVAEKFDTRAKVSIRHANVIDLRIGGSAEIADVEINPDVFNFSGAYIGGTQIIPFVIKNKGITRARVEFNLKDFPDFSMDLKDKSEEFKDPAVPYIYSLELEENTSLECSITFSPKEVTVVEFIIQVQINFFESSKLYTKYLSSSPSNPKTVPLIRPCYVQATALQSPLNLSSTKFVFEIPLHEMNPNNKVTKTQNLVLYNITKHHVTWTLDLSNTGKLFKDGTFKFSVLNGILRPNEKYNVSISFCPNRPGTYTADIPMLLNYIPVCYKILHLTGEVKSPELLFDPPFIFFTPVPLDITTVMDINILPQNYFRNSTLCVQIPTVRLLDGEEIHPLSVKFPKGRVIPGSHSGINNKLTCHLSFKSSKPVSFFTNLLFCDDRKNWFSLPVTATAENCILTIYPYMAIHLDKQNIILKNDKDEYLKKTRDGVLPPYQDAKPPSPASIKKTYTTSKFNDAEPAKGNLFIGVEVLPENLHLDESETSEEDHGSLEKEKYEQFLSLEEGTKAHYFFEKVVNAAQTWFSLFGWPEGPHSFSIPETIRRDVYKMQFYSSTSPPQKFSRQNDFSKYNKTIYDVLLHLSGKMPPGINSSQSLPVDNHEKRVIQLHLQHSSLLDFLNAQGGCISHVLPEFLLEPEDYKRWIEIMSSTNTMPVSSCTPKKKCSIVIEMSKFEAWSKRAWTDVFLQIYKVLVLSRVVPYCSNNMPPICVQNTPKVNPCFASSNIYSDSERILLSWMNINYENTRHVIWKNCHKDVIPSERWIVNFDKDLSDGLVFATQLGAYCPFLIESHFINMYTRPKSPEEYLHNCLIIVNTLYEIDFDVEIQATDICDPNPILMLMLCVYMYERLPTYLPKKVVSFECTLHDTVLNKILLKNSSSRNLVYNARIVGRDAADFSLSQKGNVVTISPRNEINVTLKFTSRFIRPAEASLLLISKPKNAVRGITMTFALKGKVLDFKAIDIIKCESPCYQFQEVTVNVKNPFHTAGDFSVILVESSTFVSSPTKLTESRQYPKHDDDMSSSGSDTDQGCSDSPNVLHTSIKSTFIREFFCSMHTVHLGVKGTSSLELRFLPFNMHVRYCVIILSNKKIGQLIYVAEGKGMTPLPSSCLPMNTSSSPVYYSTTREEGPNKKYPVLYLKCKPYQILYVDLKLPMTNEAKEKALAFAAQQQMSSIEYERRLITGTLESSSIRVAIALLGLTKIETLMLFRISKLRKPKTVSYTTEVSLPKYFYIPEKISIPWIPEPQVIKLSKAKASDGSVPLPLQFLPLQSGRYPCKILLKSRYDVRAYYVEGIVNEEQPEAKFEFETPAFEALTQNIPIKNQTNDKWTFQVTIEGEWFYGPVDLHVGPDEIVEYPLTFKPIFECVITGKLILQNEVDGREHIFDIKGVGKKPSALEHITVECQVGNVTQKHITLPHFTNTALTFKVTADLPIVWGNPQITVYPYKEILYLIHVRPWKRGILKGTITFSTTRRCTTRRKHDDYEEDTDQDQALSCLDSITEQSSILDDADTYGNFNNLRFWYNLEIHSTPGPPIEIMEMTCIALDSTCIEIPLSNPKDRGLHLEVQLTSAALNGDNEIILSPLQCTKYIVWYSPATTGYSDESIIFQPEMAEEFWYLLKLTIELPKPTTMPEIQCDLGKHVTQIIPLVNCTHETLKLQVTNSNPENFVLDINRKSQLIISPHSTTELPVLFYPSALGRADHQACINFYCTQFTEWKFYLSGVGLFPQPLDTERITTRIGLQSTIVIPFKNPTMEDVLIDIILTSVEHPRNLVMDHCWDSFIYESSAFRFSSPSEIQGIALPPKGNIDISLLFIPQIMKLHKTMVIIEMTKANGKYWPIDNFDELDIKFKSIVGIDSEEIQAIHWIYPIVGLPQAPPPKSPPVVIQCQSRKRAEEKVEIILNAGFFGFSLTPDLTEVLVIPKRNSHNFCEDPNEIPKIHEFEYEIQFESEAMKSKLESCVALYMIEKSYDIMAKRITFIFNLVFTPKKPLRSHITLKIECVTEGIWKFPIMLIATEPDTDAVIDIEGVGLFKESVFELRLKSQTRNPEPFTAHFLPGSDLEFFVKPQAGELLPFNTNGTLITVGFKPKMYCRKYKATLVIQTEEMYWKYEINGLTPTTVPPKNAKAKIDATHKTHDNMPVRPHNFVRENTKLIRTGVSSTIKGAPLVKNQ
Sequence of UniProt Q14061 (Q14061 whole entry, looked up): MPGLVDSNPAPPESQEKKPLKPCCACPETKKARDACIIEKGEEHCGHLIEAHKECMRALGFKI
Sequence of UniProt Q5BKX5 (Q5BKX5 whole entry, looked up): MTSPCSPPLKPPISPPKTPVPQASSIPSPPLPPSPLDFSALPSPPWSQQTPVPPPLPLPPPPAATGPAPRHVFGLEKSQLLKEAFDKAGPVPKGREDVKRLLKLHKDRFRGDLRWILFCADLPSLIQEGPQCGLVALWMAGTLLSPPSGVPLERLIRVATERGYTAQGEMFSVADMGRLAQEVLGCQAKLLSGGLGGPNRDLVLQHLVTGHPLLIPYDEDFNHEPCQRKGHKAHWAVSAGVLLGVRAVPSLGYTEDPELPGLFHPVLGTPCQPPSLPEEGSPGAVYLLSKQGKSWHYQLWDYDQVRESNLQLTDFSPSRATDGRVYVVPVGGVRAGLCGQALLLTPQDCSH
Sequence of UniProt P51911 (P51911 whole entry, looked up): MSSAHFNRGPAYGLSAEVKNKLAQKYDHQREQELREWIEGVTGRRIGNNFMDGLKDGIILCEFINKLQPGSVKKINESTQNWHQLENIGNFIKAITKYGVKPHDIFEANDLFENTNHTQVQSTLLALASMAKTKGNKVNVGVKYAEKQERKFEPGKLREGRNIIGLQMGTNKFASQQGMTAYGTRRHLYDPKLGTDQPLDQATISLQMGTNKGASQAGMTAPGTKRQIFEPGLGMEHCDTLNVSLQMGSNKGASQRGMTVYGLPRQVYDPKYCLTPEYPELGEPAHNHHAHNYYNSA
Sequence of UniProt Q9H9S4 (Q9H9S4 whole entry, looked up): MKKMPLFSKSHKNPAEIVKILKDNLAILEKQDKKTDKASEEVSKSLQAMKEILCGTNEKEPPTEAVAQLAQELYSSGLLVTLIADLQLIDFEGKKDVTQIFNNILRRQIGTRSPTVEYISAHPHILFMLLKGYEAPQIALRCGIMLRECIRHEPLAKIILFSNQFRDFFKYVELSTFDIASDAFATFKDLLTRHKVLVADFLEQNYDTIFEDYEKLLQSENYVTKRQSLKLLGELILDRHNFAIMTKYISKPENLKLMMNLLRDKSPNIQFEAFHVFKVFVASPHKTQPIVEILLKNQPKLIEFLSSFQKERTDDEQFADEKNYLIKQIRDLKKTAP
Sequence of UniProt Q7Z4R8 (Q7Z4R8 whole entry, looked up): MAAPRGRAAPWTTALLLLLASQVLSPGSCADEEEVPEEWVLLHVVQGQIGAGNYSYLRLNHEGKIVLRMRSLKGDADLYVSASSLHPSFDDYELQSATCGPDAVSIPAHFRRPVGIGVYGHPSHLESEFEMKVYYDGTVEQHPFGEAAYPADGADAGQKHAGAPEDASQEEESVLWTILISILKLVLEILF
Sequence of UniProt Q9Y2V0 (Q9Y2V0 whole entry, looked up): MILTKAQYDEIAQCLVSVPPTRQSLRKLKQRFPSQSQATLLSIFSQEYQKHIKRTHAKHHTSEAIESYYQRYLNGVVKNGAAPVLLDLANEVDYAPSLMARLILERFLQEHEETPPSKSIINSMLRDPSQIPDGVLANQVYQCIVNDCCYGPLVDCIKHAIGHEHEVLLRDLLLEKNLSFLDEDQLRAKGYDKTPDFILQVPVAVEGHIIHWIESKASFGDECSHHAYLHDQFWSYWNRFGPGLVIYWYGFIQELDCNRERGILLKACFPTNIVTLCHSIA
Sequence of UniProt Q8N668 (Q8N668 whole entry, looked up): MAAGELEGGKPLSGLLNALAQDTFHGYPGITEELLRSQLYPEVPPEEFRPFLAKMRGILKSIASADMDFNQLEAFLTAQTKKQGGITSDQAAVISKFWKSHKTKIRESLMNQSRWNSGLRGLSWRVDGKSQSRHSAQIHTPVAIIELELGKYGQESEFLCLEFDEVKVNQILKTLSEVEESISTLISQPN
Sequence of UniProt A8MTT3 (A8MTT3 whole entry, looked up): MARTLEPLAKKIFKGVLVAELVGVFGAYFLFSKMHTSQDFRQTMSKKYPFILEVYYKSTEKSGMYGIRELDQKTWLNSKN

Compound in this assay: CC1=C2C(=CC=C1)N=C(N(C2=O)C3=CC=CC=C3C)CN4C=NC5=C(N=CN=C54)N
In words: log2 fold change, soluble protein after heating vs DMSO (PISA); higher = thermal stabilisation; K562 cells, 10 uM, 30 min; active = over 0.2 and 3.5 SD of the protein, either way, in both replicates (recomputed). The essentials: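 Values are thermal stability changes relative to control samples and are taken from duplicates. They are stated as log2 fold changes. Before quantification by TMTpro 16plex LC-MS/MS with equalised channel sums, K562 cells at 2×10^6 cells/mL were treated with 10 μM compound for 30 min, heated in aliquots for 3 min across 48°C-58°C, pooled, extracted in PBS with 0.5% NP-40 at 4°C, and centrifuged at 21,000xg for 90 min to give the soluble supernatant.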
COMMD1 (UniProt Q8N668): the log2 fold change was 0.007 (inactive). The result for CA1 (UniProt E5RIF9) reads 0.187 (inactive). The result for CDCA2 (UniProt Q69YH5) reads 0.05 (inactive); that for CAB39L (UniProt Q9H9S4), 0.201 (inactive).

Consider CDK19 (UniProt Q9BWU1), for which the log2 fold change was 0.05 (inactive). Next, CFAP47 (UniProt Q6ZTR5): 0.173 (inactive); CNN1 (UniProt P51911): -0.063 (inactive); C15orf41 (UniProt Q9Y2V0): 0.014 (inactive). For the target CASP9 (UniProt P55211), the log2 fold change is 0.102 (inactive). Next, C19orf54 (UniProt Q5BKX5): 0.059 (inactive); COX17 (UniProt Q14061): 0.022 (inactive); C1D (UniProt Q13901): 0.028 (inactive). The result for CLCN5 isoform 2 (UniProt P51795) reads -0.023 (inactive); that for CRLS1 (UniProt Q9UJA2), -0.034 (inactive). The result for C6orf120 (UniProt Q7Z4R8) reads 0.37 (active); that for CRTC2 (UniProt Q53ET0), -0.075 (inactive); that for COX7C (UniProt P15954), -0.073 (inactive). Take COPS3 isoform 2 (UniProt Q9UNS2): the log2 fold change was 0.2 (inactive). CASP8 isoform 9 (UniProt Q14790): the log2 fold change was 0.052 (inactive). Next, CRTC1 isoform 2 (UniProt Q6UUV9): 0.018 (inactive); CEBPZOS (UniProt A8MTT3): -0.105 (inactive).
